Compound activity as filed in PubChem.
USP17 inh = inhibitors of human USP17 deubiquitinase. purified USP17, Ub-rhodamine cleavage fluorescence, 3 h. 6.5% of 47,000 active. inhibition, % at 50 µM. AID 1645855. A8MUK1
Target sequence (A8MUK1 whole entry, looked up): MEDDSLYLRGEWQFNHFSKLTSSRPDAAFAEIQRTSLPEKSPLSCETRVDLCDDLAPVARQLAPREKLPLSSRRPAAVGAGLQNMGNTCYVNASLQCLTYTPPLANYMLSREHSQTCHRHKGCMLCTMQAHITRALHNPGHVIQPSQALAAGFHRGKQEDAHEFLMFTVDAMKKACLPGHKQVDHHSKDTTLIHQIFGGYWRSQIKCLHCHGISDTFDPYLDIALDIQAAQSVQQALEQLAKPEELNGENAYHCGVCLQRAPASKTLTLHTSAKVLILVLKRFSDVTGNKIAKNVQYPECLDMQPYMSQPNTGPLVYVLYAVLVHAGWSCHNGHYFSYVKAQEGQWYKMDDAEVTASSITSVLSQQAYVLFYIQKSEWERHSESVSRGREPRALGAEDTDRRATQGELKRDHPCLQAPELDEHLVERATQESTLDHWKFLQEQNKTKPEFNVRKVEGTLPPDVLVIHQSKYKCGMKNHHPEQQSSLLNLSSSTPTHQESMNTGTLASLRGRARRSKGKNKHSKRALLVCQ
USP30 inh = human USP30 deubiquitinase inhibition. Q70CQ3. purified USP30, Ub-rhodamine cleavage fluorescence. inhibition, % at 25 µM. 5.3% of 47,000 active
USP28 block = human USP28 deubiquitinase inhibition; Q96RU2; purified USP28, Ub-rhodamine cleavage fluorescence, 30 min; 3% of 47,000 active; inhibition, % at 25 µM; AID 1645857
Numbers without * were called inactive; i = inactive; / = not tested or not shown. Sampled rows, rich in hits. Any-hit rate of the full collection: about 11%. No stated cut-off is given here; in the data, active means inhibition above about 30%; inactive means the rest.

SMILES	USP17 inh	USP30 inh	USP28 block
COc1ccc(C(C(=O)NC2CCCCC2)N(C(=O)CCCC(=O)Nc2ccccn2)c2ccccc2OC)cc1 (stereo unspecified)	0.9	17.8	-12.5
CCOc1ccccc1NC(=O)Cn1c(=O)n(CCC(=O)NCc2ccc3c(c2)OCO3)c(=O)c2sccc21	60.5*	/	/
CC1CCN(S(=O)(=O)c2ccc(C(=O)Nc3ccc(S(N)(=O)=O)cc3)cc2)CC1	10.1	67.9*	21.3
CCc1nc2c(NS(=O)(=O)c3ccc(F)cc3)cccn2n1	-40.7	-166.8	-53.8
CC1(O)C(=O)C=Cc2c1ccc(O)c2CO (stereo unspecified)	-6.2	-17.0	-11.4
O=C(Nc1nnc(-c2ccccc2Br)s1)C12CC3CC(CC(C3)C1)C2	17.9	20.9	4.1
CCc1cc2c3c([nH]c2cc1S(=O)(=O)N1CCC(C)CC1)CCCC3=O	-30.9	-49.0	4.4
N#Cc1cccc(NC(=O)c2ccc(S(=O)(=O)N3CCOCC3)cc2)c1	10.7	8.9	5.9
O=C(NC1CC1)c1ccc(-c2ccc(N3CCCCC3)nc2)cc1	47.8*	16.2	3.0
Cc1cc(C)cc(NC(=O)Nc2nnc(CC(=O)N3CCOCC3)s2)c1	-23.7	2.1	5.5
Cc1ccc2[nH]c3c(=O)n(CC4CCCO4)cnc3c2c1 (stereo unspecified)	68.0*	43.5*	-4.3
Cc1cc(-c2cnc(N(C)C)nc2-c2ccc(CNC(=O)Cc3ccc(F)cc3)cc2)on1	63.5*	23.5	16.1
COc1ccc(N(CC(=O)Nc2cccc(F)c2)S(=O)(=O)c2ccc(OC)c(OC)c2)cc1	35.6*	50.8*	19.9
CN(C)CCN1C(=O)C(O)=C(C(=O)c2cc3ccccc3o2)C1c1ccncc1 (stereo unspecified)	10.1	-3.5	7.4
CN(C)c1cc(-n2cnc(C(=O)NCc3cccc(Cl)c3)c2)ncn1	41.7*	25.6	9.5
N#Cc1ccc(/C=C/c2nc3ccccc3n2Cc2ccc(F)cc2)cc1	2.8	-41.5	-7.9
CCOC(=O)c1c(-c2ccccc2Cl)csc1NC(=O)CNc1cccc(O)c1	31.6*	-39.4	39.0*
Cn1c(=O)n(C2CCCN(Cc3ccco3)C2)c2ncncc21 (stereo unspecified)	-7.7	0.1	-17.8
c1ccc2c(-c3nnc(SCc4cscn4)n3C3CC3)c[nH]c2c1	-11.0	1.5	-1.1
Cc1cc(C)nc(-n2nc(C)cc2NC(=O)c2ccc3c(c2)OCO3)n1	-5.2	-6.9	-5.0
Cc1ccccc1NC(=O)COc1ccccc1-c1noc(COc2ccccc2F)n1	-14.1	-64.9	-14.2
COc1ccc(Cn2nnc(C(=O)NC3CCCCC3)c2-n2cccc2)cc1	48.1*	10.6	41.6*
COc1ccc(CN2C(=O)N[C@@H](CCC(=O)Nc3cccc(Cl)c3)C2=O)cc1	13.9	25.8	14.9
O=C(Nc1ncc2c(n1)CC(c1ccco1)CC2=O)c1ccco1 (stereo unspecified)	-18.5	-54.4	-6.0
Cc1cccc(NC(=O)Cn2c(=O)nc(N(C)c3ccccc3)c3ccccc32)c1	23.3	15.4	41.0*
SMILES	USP17 inh	USP30 inh	USP28 block
Cc1ccc(-c2noc3ncnc(N(Cc4ccco4)CC4CCCO4)c23)cc1 (stereo unspecified)	10.1	22.5	-0.5
Cc1[nH]c(C)c(S(=O)(=O)Nc2cccc(F)c2)c1C(=O)N1CCCC1	4.5	6.4	1.8
CC(=O)Nc1ccc(SC(C)C(=O)N2CCc3ccccc3C2)cc1 (stereo unspecified)	-13.9	-2.1	-5.3
COCC(=O)N1CCC2(CC1)CC[C@@]1(C(=O)N3CCCC3)CN(C)C[C@@H]21	-55.0	-9.7	-12.4
CCOc1cc(C2c3c(oc4ccccc4c3=O)C(=O)N2c2nc3ccc(C)cc3s2)ccc1O (stereo unspecified)	22.5	34.7*	8.2
COc1ccc(CCC(=O)Nc2ncc(C)s2)cc1OC	25.1	0.4	53.8*
Cc1ccc(C(=O)C(C)OC(=O)c2cc3ccccc3oc2=O)cc1 (stereo unspecified)	47.4*	/	/
COc1ccc(NC(=O)CN2C(=O)c3ccccc3Sc3ccc(C(=O)N4CCCC4)cc32)cc1OC	55.0*	24.5	14.3
Cc1ccc(C)c(NC(=O)CCc2c(C)nn(-c3cc(N4CCOCC4)ncn3)c2C)c1	19.6	34.0*	6.0
CCOC(=O)c1ccc2nc(N3C(=O)c4oc5ccccc5c(=O)c4C3c3ccco3)sc2c1 (stereo unspecified)	-5.9	-27.1	-9.4
CN(CCO)C(=O)C1CC2(CCN(c3cnccn3)CC2)c2ccccc21 (stereo unspecified)	-28.0	-0.3	-4.3
Cc1ccc2c(Cl)c(C(=O)NCC(c3ccccc3)N3CCOCC3)sc2c1 (stereo unspecified)	-1.4	3.3	2.3
Cc1ccc(O)c(-c2cc(C(=O)Nc3ccccc3Cl)[nH]n2)c1	68.0*	27.0	6.0
COc1ccc(NC(=O)CCN(c2ccc(C)cc2)S(=O)(=O)c2ccc(C)cc2)cc1Cl	-2.5	-1.8	2.0
CCOc1cccc2cc(-c3cc(=O)oc4cc(OC)ccc34)oc12	16.6	-82.4	8.4
O=S(=O)(c1ccccc1)N1CCN(c2ncnc3c2nnn3Cc2ccccc2)CC1	-3.5	17.9	-2.4
COc1ccc(C2C(C(N)=O)=C(C)Nc3nc(SCc4ccccc4)nn32)cc1 (stereo unspecified)	-7.3	-42.5	-8.2
C[C@H]1C(=O)N(C)[C@@H]2CCN(C(=O)Nc3ccc4ccccc4c3)[C@@H]2C(=O)N1C	5.8	4.5	0.1
Cc1ccc(S(=O)(=O)N2CC=C(C(=O)Nc3ccc(Br)c(C)c3)CC2)cc1	-10.7	-41.6	0.0
COc1cc(/C=C2\Oc3cc(OCC=C(C)C)ccc3C2=O)cc(OC)c1OC	-40.4	-168.4	-26.1
CCCc1ccc(C(=O)[C@@H]2[C@@H](C(=O)c3cccs3)N3c4ccc(C)cc4C(C)=C[C@@H]3[C@@]23C(=O)Nc2ccccc23)cc1	12.2	-69.2	-0.6
Fc1ccc2nc(CN3CCN(c4ccccc4)CC3)cn2c1	-14.8	-29.2	-12.0
COc1ccc(C2c3c(-c4ccccc4O)n[nH]c3C(=O)N2Cc2ccncc2)cc1OC (stereo unspecified)	-0.1	16.4	0.4
O=C(c1ccccc1)N1CC[C@@H]2CN(C(=O)C3CCCCC3)[C@@H]2C1	0.3	-9.6	-9.2
O=[N+]([O-])c1cccc(-c2csc(-c3ccc4c(c3)OCO4)n2)c1	20.5	14.1	4.3
SMILES	USP17 inh	USP30 inh	USP28 block
c1cc(-c2noc(C3CCCCC3)n2)cc(N2CCOCC2)n1	4.5	6.5	2.3
CC1=C(C)C(N(c2ccccc2)c2ccccc2)N(CCC(C)C)C1=O (stereo unspecified)	75.6*	16.0	15.5
O=C(Cn1c(=O)n(Cc2ccccc2)c(=O)c2nscc21)NCc1ccco1	41.9*	-22.8	14.5
Cc1c(NS(=O)(=O)c2cc(F)ccc2F)cccc1-c1nc2cccnc2s1	15.2	-1.1	5.2
O=C(Cc1ccccc1F)N1CCC([C@@H]2C[C@H](C(F)F)n3ncnc3N2)CC1	-12.1	2.1	-4.7
Cc1noc(C)c1CN1CCC(C2CCCCCN2C(=O)Nc2ccccc2)CC1 (stereo unspecified)	-12.6	-34.4	-5.6
O=C(NC1CCCC1)c1ccc(Cn2c(=O)c3ccccc3n(Cc3ccc(F)cc3)c2=O)cc1	8.2	3.2	8.0
CC(C)N1Cc2ccccc2CN2CCN(S(=O)(=O)N3CCOCC3)CC2C1 (stereo unspecified)	-9.8	-35.9	-13.2
Cc1ccc(NC(=O)c2cc(-c3ccccn3)n[nH]2)cc1Cl	1.9	12.1	9.9
O=C(COc1ccc(Cl)cc1Cl)Nc1ccc2sccc2c1	41.5*	46.4*	0.1
